Here are results for 40 molecules from PubChem BioAssay.

Values without a mark were called inactive. The rule behind the calls is not given here.

Chain of Pantothenate synthetase (Mycobacterium tuberculosis (strain ATCC 25618 / H37Rv)) (P9WIL5 whole entry, looked up): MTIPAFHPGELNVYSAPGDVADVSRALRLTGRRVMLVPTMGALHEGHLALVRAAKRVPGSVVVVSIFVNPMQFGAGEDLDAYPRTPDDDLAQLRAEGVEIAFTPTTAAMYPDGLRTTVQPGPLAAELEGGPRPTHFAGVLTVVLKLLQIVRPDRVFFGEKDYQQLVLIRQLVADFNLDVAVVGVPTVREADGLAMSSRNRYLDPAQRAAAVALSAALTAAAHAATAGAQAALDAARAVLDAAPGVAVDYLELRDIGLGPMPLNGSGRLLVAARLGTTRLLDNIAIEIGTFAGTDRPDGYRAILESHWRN

The assay addresses Pantothenate synthetase (Mycobacterium tuberculosis (strain ATCC 25618 / H37Rv)) (UniProt P9WIL5). Nature of the assay: Recombinant Mtb pantothenate synthetase (PanC) inhibitors, coupled enzyme, confirmatory (AID 375).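 Note: 0% = full reaction with vehicle and 100% = no enzyme background.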 The following applies: coupled enzyme assay; at 10 µM, active compounds read high.
For the molecule `O=C1C2CC=CCC2C(=O)N1c1ccc(Cc2ccncc2)cc1` (stereo not given), the inhibition (in general, the relative decrease from the control value, in per cent) is 0%.
As for `CCOC(=O)c1sc(NC(=O)c2c(C)nn(Cc3ccccc3)c2C)cc1C`, the inhibition is 0%.
In the case of `O=C(c1sc2ccccc2c1Cl)N(Cc1cccs1)C1CCS(=O)(=O)C1` (stereo not given), the inhibition is 0%.
The same measure for `COCCCNC(=O)CCc1nc(-c2ccccc2Cl)no1`: 0%; for `COC(=O)CCN(C(=O)c1ccc2c(c1)OCO2)c1ccccn1`: 0%; for `COc1ccc(C(=O)Nc2cccnc2)cc1C(=O)Nc1cccnc1`: 0%.
As for `COC(=O)c1cccc(NC(=O)CSc2nnc(COc3ccc(C#N)cc3)n2-c2ccccc2)c1`, the inhibition is 2%.
For the molecule `Cc1cccc(N=C2NC(=O)CS2)c1C`, the inhibition is 0%.
Turning to `COc1ccc(C2CC(=O)C(C=NCCN3CCOCC3)=C(O)C2)cc1` (stereo not given), the inhibition is 0%.
As for `N#Cc1ccc(-c2csc(NC(=O)C3CC3)n2)cc1`, the inhibition is 0%.
For the molecule `Cc1cc(C(=O)OCCO)c(C#N)c(N)n1`, the inhibition is 0%.
The same measure for `CCN(CC)C(=O)Cn1ncc2c1-c1ccccc1OC2`: 0%; for `O=C(O)C1CC(=O)N(CCOc2ccccc2)C1` (stereo not given): 8%; for `CN(c1ccccc1)S(=O)(=O)c1ccc(C(=O)OCC(=O)N2CCOCC2)cc1`: 7%.
For `CCCCN(Cc1cc2cc(OC)ccc2[nH]c1=O)C(=O)COc1ccccc1` the value was 2%; for `CCn1c(CSc2ncccn2)nnc1SCC(=O)N1c2ccccc2CC1C` (stereo not given), 6%; for `CCOC(=O)Nc1c(O)ccc2oc(C)c(-c3ccccc3)c12`, 0%.
For `CCOC(=O)N1CCC(NC(=O)CN2C(=O)CCSc3ccccc32)CC1` the value was 0%; for `CSc1nc(=NC(C)=O)ss1`, 0%.
As for `CN1CCc2c(sc3c2C(=O)NC(c2cccc(OC(=O)c4cccs4)c2)N3)C1` (stereo not given), the inhibition was 0%.
For `COc1ccc(C(=O)CSc2nnc(CNc3ccc(C)cc3C)o2)cc1` the value was 2%.
As for `Cn1cccc1-c1nc2ccc(NC(=O)c3ccco3)cc2[nH]1`, the inhibition was 6%.
Regarding `O=C1NC(c2ccccc2)(C(F)(F)F)SC2=CCCCCN12` (stereo not given), the inhibition was 0%.
In the case of `COC(=O)CC(C(=O)Nc1cc(C(=O)OC)cc(C(=O)OC)c1)N1CCN(C)CC1` (stereo not given), the inhibition is 3%.
Consider `Cc1cc2nc(C3CCN(CC4COc5ccccc5O4)CC3)[nH]c2cc1C` (stereo not given), for which the inhibition was 6%.
On to `COc1cccc(C(=O)Nc2ncc3c(n2)CC(C)CC3=O)c1` (stereo not given), for which the inhibition was 5%.
In the case of `COc1ccc(Cc2nc(-c3ccc(NC(=O)c4cccnc4)cc3)no2)cc1`, the inhibition was 0%.
The same measure for `COC(=O)CS(=O)(=O)c1nnc([C@H](Cc2ccccc2)NC(=O)OC(C)(C)C)o1`: 1%; for `CCOC(=O)c1[nH]c(C)c(C(=O)Nc2ccc(C)cc2C)c1C`: 1%; for `COC(=O)Cc1[nH]nc2c1C(C1C=CCCC1)C(C#N)=C(N)O2` (stereo not given): 3%.
For `N#Cc1cc2ccc(N3CCOCC3)cc2cc1C#N` the value was 0%; for `CCOC(=O)c1[nH]c(C)c(C(=O)NCc2ccccn2)c1C`, 0%.
For `Clc1cccc(Nc2c3c(nc4ncnn24)CCC3)c1` the value was 0%; for `Cc1csc(NC(=O)c2cccs2)n1`, 0%; for `COc1ccc(S(=O)(=O)N2CCN(c3ccc(C)cc3C)CC2)cc1OC`, 3%.
For `CCOc1ccccc1N1C(=O)CC(Sc2ncccc2C(=O)O)C1=O` (stereo not given), the inhibition is 0%.
Take `CCN(CC)S(=O)(=O)c1ccc(Br)c(OC)c1`: the inhibition is 0%.
Consider `O=C(CSc1nnc(-c2ccccc2F)o1)OCc1ccccc1`, for which the inhibition is 0%.
Take `C=CCC1(O)C(=O)Nc2ccccc21` (stereo not given): the inhibition is 0%.
The same measure for `Cc1cc(C(=O)CN2C(=O)c3ccccc3C2=O)c(C)n1Cc1cccs1`: 0%.
